Compound activity: PubChem BioAssay, National Center for Advancing Translational Sciences (NCATS)
Rows were chosen to be rich in hits. Some 17% of all compounds tested hit in one or more screens of this group.
TDP1 cell CPT – DT40-hTDP1 cell growth loss with CPT | hit rate 12% among 420,000 | AID 686979 | chicken DT40 Tdp1-/-;hTDP1 cells + 20 nM CPT, ATP luminescence, 48 h | Potency, µM (highest dose often 46.2 µM), hits mostly inhibitors; note: nearly all actives have a fitted effect of over 55% in size
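Chicken DT40 Tdp1-/- cells stably complemented with human TDP1 were seeded at 400 cells/well in medium containing 20 nM camptothecin, exposed to pin-transferred compounds, and grown at 37 °C for at least 48 hr. Viability was read as ATP luminescence.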
TDP1 cell noCPT – qHTS for Inhibitors of human tyrosyl-DNA phosphodiesterase 1 (TDP1): qHTS in cells in absence of CPT; DT40 Tdp1-/- hTDP1 cells, no CPT, ATP luminescence, 48 h; Potency, µM (titrated, usually from 46.2 µM), actives largely listed as inhibitors; hit rate 15% among 420,000; AID 686978, 2013; note: nearly all actives have a fitted effect of over 55% in size
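Chicken DT40 Tdp1-/- cells complemented with human TDP1, screened without camptothecin (DMSO vehicle only), 400 cells/well. Compounds pin-transferred, cells incubated at 37 °C for at least 48 hr. Growth read as ATP-dependent luminescence (CellTiter-Glo, 30 min at RT).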
TDP1 block – blocks human tyrosyl-DNA phosphodiesterase 1; Q9NUW8; recombinant TDP1, AlphaScreen DNA substrate cleavage; Potency, µM (titrated, usually from 130 µM), usual class: inhibitors; hit rate 0.28% among 350,000; AID 485290; note: nearly all actives have a fitted effect of over 40% in size
Target sequence (Q9NUW8 whole entry, looked up): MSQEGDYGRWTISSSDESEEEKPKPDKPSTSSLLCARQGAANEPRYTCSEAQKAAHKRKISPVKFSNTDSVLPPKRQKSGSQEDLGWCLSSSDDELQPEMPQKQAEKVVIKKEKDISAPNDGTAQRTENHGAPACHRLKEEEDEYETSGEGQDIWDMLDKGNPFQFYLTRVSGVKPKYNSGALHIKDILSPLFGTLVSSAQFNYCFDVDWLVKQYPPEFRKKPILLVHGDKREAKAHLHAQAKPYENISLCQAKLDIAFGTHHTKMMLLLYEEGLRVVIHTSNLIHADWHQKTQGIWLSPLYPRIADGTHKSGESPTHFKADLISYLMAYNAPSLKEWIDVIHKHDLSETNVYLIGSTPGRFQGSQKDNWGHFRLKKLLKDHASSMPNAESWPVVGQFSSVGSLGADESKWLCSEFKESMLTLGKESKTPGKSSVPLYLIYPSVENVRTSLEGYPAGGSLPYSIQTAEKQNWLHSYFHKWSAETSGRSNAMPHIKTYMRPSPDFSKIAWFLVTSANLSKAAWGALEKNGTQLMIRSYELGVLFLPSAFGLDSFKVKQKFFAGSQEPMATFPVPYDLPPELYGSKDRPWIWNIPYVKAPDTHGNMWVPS
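Enzyme-compound mixtures sat 15 min at room temperature, followed by a 5 min reaction with 15 nM final substrate and 10 min with AlphaScreen beads. Recombinant human Tdp1 was used at 1 nM final.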
ClpP mod – qHTS Assay for Activators of ClpP | Potency, µM (series often up to 57.5 µM) | hit rate 1.9% among 340,000 | purified B. subtilis ClpP, FRET peptide cleavage, 20 min | AID 651965, 2013; active = well fitted falling curve with a large enough effect; inconclusive = small, poorly fitted or top-dose-only effect; inactive = no such curve, though single readings can be large or run the other way; note: the source files actives as falling curves though it sought activators and does not explain the sign; nearly all actives have a fitted effect of over 65% in size
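FRET quenching reversal measured ClpP activation: 10 microg/mL B. subtilis ClpP at pH 8 with the FRET-FV decapeptide, read at 430 nm after 320 nm excitation. The 20-min minus 0-min signal was scaled between DMSO/no-enzyme wells and ADEP (5.8 microM final).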
Each line names hits and unclear results; the compound was inactive in the other large screens. Unless noted, calls come from the whole dose curve; as a rule, active = well fitted curve in the direction sought with a large enough effect; inconclusive = small, poorly fitted or top-dose-only effect, or another doubt; inactive = no such curve, though single readings can be large; an effect the other way counts as inactive or inconclusive.

O=c1[nH]c(-c2ccccc2)nc2sc(-c3ccccc3)cc12	TDP1 cell CPT 10.3µM, TDP1 cell noCPT 6.51µM (no result: ClpP mod)
CC(C)C(=O)C1=Cc2cc([N+](=O)[O-])ccc2OC1N1CCOCC1 (configuration not stated)	TDP1 cell CPT inconclusive, TDP1 cell noCPT 26µM (no result: TDP1 block)
Cc1onc(-c2ccccc2)c1C(=O)Nc1ccncc1	TDP1 cell CPT inconclusive, TDP1 cell noCPT inconclusive
CCCOc1cccc(C(=O)N(Cc2ccc(C)o2)C2CCS(=O)(=O)C2)c1 (configuration not stated)	TDP1 cell CPT inconclusive, TDP1 cell noCPT inconclusive, ClpP mod inconclusive
COc1ccc(C)c2sc(N(Cc3cccnc3)C(=O)CCc3ccccc3)nc12	TDP1 cell CPT inconclusive, TDP1 cell noCPT 15µM
COc1cccc(/C=C/C2=CC3(C)CC2(C)C(c2cccc(OC)c2)CC3=O)c1 (configuration not stated)	none (no result: TDP1 cell CPT, TDP1 cell noCPT, ClpP mod)
Cc1ccc(CNC(=O)C2CCCN(S(=O)(=O)c3cn(C)cn3)C2)cc1 (configuration not stated)	none
CCN(CC)c1ccc(C=NNc2ccc([N+](=O)[O-])cn2)cc1	TDP1 cell CPT 21µM, TDP1 cell noCPT inconclusive (no result: TDP1 block, ClpP mod)
CCC(C)(C)n1nnnc1C(c1ccc(C)cc1)N1CCCC1 (configuration not stated)	none
Fc1cccc2sc(Nc3nc4ccccc4s3)nc12	TDP1 cell CPT inconclusive, TDP1 cell noCPT 11.6µM
CCN(C(=O)c1cc2c(s1)-c1c(C)cccc1OC2)c1ccccc1F	TDP1 cell CPT 21µM, TDP1 cell noCPT 21µM (no result: TDP1 block)
CCOc1ccc(NC(=O)CN(C)C(=O)C2CCN(C(=O)Nc3ccccc3)CC2)cc1OCC	none (no result: TDP1 block)
CN1CCN(c2ccc(NC(=S)NC(=O)c3cccc4c(Cl)cccc34)cc2)CC1	TDP1 cell CPT 16µM, TDP1 cell noCPT inconclusive
Cc1cc(NC(=O)CSc2nc(-c3ccccc3)nc3c2c(=O)n(C)c(=O)n3C)no1	none (no result: TDP1 block)
COC(=O)[C@@]12C[C@@H](CC(=O)NCC3CCCCC3)C(=O)N(Cc3cccc4ccccc34)C1=CCC(C)(C)C2	TDP1 cell CPT 21µM, TDP1 cell noCPT 16µM (no result: TDP1 block)
COc1ccc(CNCc2cccc(Oc3ccccc3)c2)cc1	TDP1 cell noCPT inconclusive (no result: ClpP mod)
CCOc1ccc(CC(=O)NCCc2sc3nc(-c4ccc(F)cc4)nn3c2C)cc1	TDP1 cell CPT inconclusive, TDP1 cell noCPT inconclusive
CCOC(=O)c1ccc(NC(=O)Cn2ncc(Cl)c(Cl)c2=O)cc1	TDP1 cell CPT 2.3µM, TDP1 cell noCPT 2.3µM (no result: ClpP mod)
Cc1c(Cl)cnc(NC(=O)CSc2nnnn2C)c1Cl	none
CCc1nc2ccc(C(=O)N3CCN(c4ccccc4)CC3)cn2c1N(CCC(C)C)CCN(C)C	TDP1 cell CPT inconclusive, TDP1 cell noCPT inconclusive (no result: TDP1 block)
O=C(CCc1nnc(CCc2c[nH]c3ccccc23)o1)NC1CCC1	TDP1 cell CPT inconclusive, TDP1 cell noCPT inconclusive
CCN(CC)c1ccc(S(=O)(=O)N2CCOCC2)cc1NC(=O)CNCc1cccc(Cl)c1	TDP1 cell CPT 18µM, TDP1 cell noCPT 15µM (no result: TDP1 block)
CC(C)c1ccc2oc(-c3ccc(NC(=O)c4cccc(Br)c4)cc3)nc2c1	TDP1 cell CPT inconclusive, TDP1 cell noCPT inconclusive
COc1cccc(CN2C(=O)C3(SCC(=O)N3c3ccc(F)cc3)c3ccccc32)c1 (configuration not stated)	none (no result: TDP1 cell CPT, TDP1 cell noCPT)
COc1cccc(OCCNC(=O)CSc2ccc(C(F)(F)F)cc2[N+](=O)[O-])c1	TDP1 cell CPT 14.6µM, TDP1 cell noCPT 14.6µM
OC(CSc1c(Cl)cccc1Cl)CN1CCN(c2ccc(F)cc2)CC1 (configuration not stated)	TDP1 cell CPT inconclusive, TDP1 cell noCPT inconclusive
O=C1C=CC(=O)c2c(O)c(N3CCN(CCOCCO)CC3)c(Br)c(O)c21	TDP1 cell CPT 0.65µM, TDP1 cell noCPT 0.92µM (no result: TDP1 block)
CCNc1nc(SC(C)C(=O)Nc2ccccc2)nc(N2CCOCC2)n1 (configuration not stated)	TDP1 cell CPT inconclusive, TDP1 cell noCPT inconclusive
CCc1nnc(SC(CC)C(=O)Nc2cccc(OC)c2)c2cc3oc(C)cc3n12 (configuration not stated)	TDP1 cell CPT inconclusive, TDP1 cell noCPT inconclusive
CCc1cccc(NC(=O)CN2C(=O)COc3ccc(S(=O)(=O)Nc4ccccc4)cc32)c1	TDP1 cell CPT inconclusive, TDP1 cell noCPT 23µM
Cc1ccc(C)c(CN2CCC(CNC(=O)Cn3ncc4c([nH]c5ccccc54)c3=O)CC2)c1	TDP1 cell CPT inconclusive, TDP1 cell noCPT 15µM
O=C(C1CCCCC1)N(Cc1cccnc1)c1nc2c(F)cccc2s1	TDP1 cell CPT 21µM, TDP1 cell noCPT 21µM
Oc1ccccc1/C=N/Nc1nccnc1Cl	TDP1 cell CPT 4.6µM, TDP1 cell noCPT 2.9µM
Cc1ccccc1Cn1c(=O)n(-c2ccc(Cl)cc2)c(=O)c2c3c(sc21)CCCC3	none
Cc1ccc2[nH]c(=O)cc(C(=O)OC(C)C)c2c1	TDP1 cell noCPT inconclusive (no result: ClpP mod)
CCOc1ccc(NC(=O)CN(C)C2=NS(=O)(=O)c3ccccc32)cc1	none (no result: TDP1 block)
CCCc1cc(=O)[nH]c(/N=C(\N)Nc2ccccc2)n1	TDP1 cell CPT inconclusive
CC(NCCC1(Cc2ccccc2Cl)CCOC(C)(C)C1)c1cccs1 (configuration not stated)	TDP1 cell CPT 23µM, TDP1 cell noCPT 21µM (no result: ClpP mod)
COc1cc(CN(CC(C)C)S(=O)(=O)c2ccccc2Br)cc(OC)c1	TDP1 cell CPT inconclusive, TDP1 cell noCPT inconclusive (no result: TDP1 block)
COc1cc(C(=O)N=c2sc3ccccc3n2C)cc(OC)c1OC	TDP1 cell CPT 7.3µM, TDP1 cell noCPT 8.2µM, ClpP mod inconclusive
Cc1ccc(N(CC(=O)NCCc2ccccc2)C(=O)CCC(=O)Nc2cc(C)ccn2)cc1	TDP1 cell noCPT inconclusive
CCN1CCCC1CNC(=O)c1ccc2c(c1)NC(=O)/C(=C\c1ccc(C)cc1)S2 (configuration not stated)	TDP1 cell CPT inconclusive, TDP1 cell noCPT 16µM
COc1ccc(C#Cc2cnc3c(c2)C(=O)N([C@@H](C)CO)C[C@@H](C)[C@@H](CN(C)CC2CCOCC2)O3)cc1	TDP1 cell CPT 18µM, TDP1 cell noCPT 21µM (no result: TDP1 block)
